Eight molecules from PubChem BioAssay (NCI) can be followed below.

The panel holds about 83,000 compounds, 20% with a hit somewhere; the sample as a whole holds those more often.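 Single-concentration screen, 48 h exposure, 96-well plates. Endpoint: percent growth. Below 10 = active.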 Values without a mark were called inactive. The source made the active and inactive calls.

Test systems include SR leukemia; RPMI-8226 leukemia; OVCAR-8 ovarian; OVCAR-5 ovarian; OVCAR-4 ovarian; SK-OV-3 ovarian; IGROV1 ovarian; OVCAR-3 ovarian; HS 578T breast; NCI/ADR-RES ovarian; T-47D breast; BT-549 breast; MDA-MB-435 melanoma; SW-620 colon; MCF7 breast; HCT-116 colon; HCC-2998 colon; KM12 colon.
Holding throughout (assay): NCI-60 one-dose screen, 48 h (100 = growth as untreated, 0 = no growth, -100 = all killed)
Holding throughout (settings): 10 µM unless noted

Turning to `O=C(Cn1c(=O)sc2ccccc21)NNS(=O)(=O)c1ccccc1[N+](=O)[O-]`, the growth with SR leukemia was 96%; with RPMI-8226 leukemia, 98.4%; in the test with OVCAR-8 ovarian, 99.4%; with OVCAR-5 ovarian it was 100%; in the test on OVCAR-4 ovarian, 117%; with SK-OV-3 ovarian it was 103%. Moreover, the growth is 102% with IGROV1 ovarian; 99.3% in the test on OVCAR-3 ovarian; 103% with HS 578T breast; 103% in the test with NCI/ADR-RES ovarian; 105% in the test on T-47D breast; 116% in the test with BT-549 breast. Further, the growth in the test on MDA-MB-435 melanoma is 98.5%; with SW-620 colon, 103%; with MCF7 breast it was 96.5%; with HCT-116 colon it was 107%; in the test on HCC-2998 colon it was 107%; with KM12 colon it was 99.9%.

As to `CC1=C(Nc2ccc(N3CCN(C)CC3)cc2)C(=O)c2cncnc2C1=O`, the growth in the test on SR leukemia is 26.2%; in the test with RPMI-8226 leukemia, 41.8%; in the test on OVCAR-8 ovarian, 2.2% (active); in the test with OVCAR-5 ovarian, 71.7%; in the test with OVCAR-4 ovarian it was -98.1% (active); in the test on SK-OV-3 ovarian, 111%. Moreover, the growth with IGROV1 ovarian is 1.56% (active); in the test on OVCAR-3 ovarian it was -34.8% (active); in the test on HS 578T breast, 126%; in the test with NCI/ADR-RES ovarian it was 18.1%; with T-47D breast, -44.2% (active); in the test on BT-549 breast it was 101%. Also, the growth is -83.7% (active) in the test on MDA-MB-435 melanoma; 75.8% with SW-620 colon; 61.9% in the test on MCF7 breast; 6.39% (active) with HCT-116 colon; 126% in the test with HCC-2998 colon; 91.2% in the test with KM12 colon.

`COc1cc(C(=O)n2nc(N3CCN(C)CC3)c3cc(N)ccc32)cc(OC)c1OC`: the growth in the test with SR leukemia is 13.3%; with RPMI-8226 leukemia it was 33.3%; with OVCAR-8 ovarian, 30.3%; in the test on OVCAR-5 ovarian it was 50.4%; with OVCAR-4 ovarian, 49.7%; in the test with SK-OV-3 ovarian, 28.1%. Also, the growth in the test with IGROV1 ovarian was 32.5%; in the test with OVCAR-3 ovarian, 4.26% (active); with HS 578T breast, 44.5%; in the test on NCI/ADR-RES ovarian it was 67.9%; with T-47D breast it was 57.7%; with BT-549 breast, 27.9%. Also, the growth is -12% (active) with MDA-MB-435 melanoma; 30% with SW-620 colon; 11.6% with MCF7 breast; 7.66% (active) in the test with HCT-116 colon; 89.7% with HCC-2998 colon; 57.9% with KM12 colon.

In the case of `CCOC(=O)C1=C(NC)OCC1=O`, the growth with SR leukemia was 93.6%; with RPMI-8226 leukemia it was 99.6%; in the test with OVCAR-8 ovarian it was 98.6%; in the test with OVCAR-5 ovarian it was 115%; with OVCAR-4 ovarian, 112%; with SK-OV-3 ovarian it was 110%. In addition, the growth was 113% with IGROV1 ovarian; 109% with OVCAR-3 ovarian; 94.7% in the test on HS 578T breast; 105% in the test on NCI/ADR-RES ovarian; 110% in the test with T-47D breast; 102% in the test with BT-549 breast. Further, the growth with MDA-MB-435 melanoma is 110%; in the test on SW-620 colon, 100%; in the test with MCF7 breast it was 103%; with HCT-116 colon, 108%; in the test with HCC-2998 colon, 102%; in the test with KM12 colon it was 105%.

As to `CCN1CCN(Cc2cn(CC(=O)Nc3ccc4c(ccn4Cc4ccccc4)c3)nn2)CC1`, the growth in the test with SR leukemia is 63.5%; in the test with RPMI-8226 leukemia, 85%; in the test with OVCAR-8 ovarian, 99.7%; in the test on OVCAR-5 ovarian, 113%; in the test with OVCAR-4 ovarian it was 97.4%; with SK-OV-3 ovarian, 92.7%. Moreover, the growth with IGROV1 ovarian is 105%; with OVCAR-3 ovarian, 102%; in the test on HS 578T breast it was 100%; with NCI/ADR-RES ovarian, 108%; in the test on T-47D breast it was 91.1%; in the test with BT-549 breast, 96.1%. For the same molecule, the growth in the test on MDA-MB-435 melanoma is 97.7%; in the test with SW-620 colon, 99.3%; in the test with MCF7 breast it was 99.5%; in the test with HCT-116 colon, 99.2%; with HCC-2998 colon it was 110%; in the test on KM12 colon it was 101%.

`COc1ccc(NC(=O)c2sc3nc(C)c(C(=O)/C=C/c4cccc(OC)c4)cc3c2N)cc1`: the growth with SR leukemia was 5.9% (active); with RPMI-8226 leukemia, -22.9% (active); in the test on OVCAR-8 ovarian it was 11.6%; in the test with OVCAR-5 ovarian, 59.6%; in the test on OVCAR-4 ovarian, 69.1%; in the test with SK-OV-3 ovarian it was 91.8%. For the same molecule, the growth was 11% with IGROV1 ovarian; -18.4% (active) in the test on OVCAR-3 ovarian; 36.8% with HS 578T breast; 19.5% in the test on NCI/ADR-RES ovarian; 49.5% in the test with T-47D breast; 56.3% in the test with BT-549 breast. Besides, the growth is 13.6% with MDA-MB-435 melanoma; 0.0421% (active) in the test on SW-620 colon; 14.3% in the test on MCF7 breast; 22.8% in the test with HCT-116 colon; 23.8% in the test on HCC-2998 colon; 25.7% with KM12 colon.

As for `CCn1cc(C(=O)N/N=C/c2cccs2)c(=O)c2cc(F)c(N3CCNC(C)C3)c(F)c21` (centres undefined), the growth is -4.21% (active) with SR leukemia; -36.6% (active) in the test with RPMI-8226 leukemia; 43.8% in the test on OVCAR-8 ovarian; 67.2% in the test on OVCAR-5 ovarian; 76.2% with OVCAR-4 ovarian; 90.3% in the test with SK-OV-3 ovarian. Moreover, the growth was 67% in the test with IGROV1 ovarian; 68.7% in the test on OVCAR-3 ovarian; 86% with HS 578T breast; 67.9% in the test with NCI/ADR-RES ovarian; 77.8% with T-47D breast; 61.6% in the test on BT-549 breast. The growth in the test with MDA-MB-435 melanoma is 92.2%; with SW-620 colon it was -16.8% (active); in the test on MCF7 breast, -77.4% (active); in the test on HCT-116 colon, 94.5%; in the test on HCC-2998 colon, 28.6%; in the test with KM12 colon, 83.5%.

With `CC1=NN(c2nc(SCC(=O)Nc3nc4ccc(C)cc4s3)nc(-c3ccccc3)c2C#N)C(=O)C1`, the growth in the test with SR leukemia is 87.2%; in the test with RPMI-8226 leukemia, 110%; in the test with OVCAR-8 ovarian it was 102%; in the test on OVCAR-5 ovarian it was 92.6%; with OVCAR-4 ovarian, 101%; with SK-OV-3 ovarian it was 106%. Further, the growth is 83.5% in the test on IGROV1 ovarian; 108% with OVCAR-3 ovarian; 90.5% in the test with HS 578T breast; 100% in the test on NCI/ADR-RES ovarian; 91.3% in the test on T-47D breast; 95.5% in the test on BT-549 breast. Moreover, the growth in the test with MDA-MB-435 melanoma is 103%; with SW-620 colon, 102%; in the test with MCF7 breast it was 96.8%; with HCT-116 colon, 101%; in the test on HCC-2998 colon, 104%; in the test on KM12 colon it was 101%.
